Source: PubChem BioAssay

Molecular target: Left-right determination factor 2 (Homo sapiens) (UniProt O00292)
Assay: LEFTY2 binders on small-molecule microarrays, primary screen, biochemical, small-molecule microarray, 635 nm fluorescence scan (AID 1110)
Conditions: LEFTY2 binding, higher = more signal

Sequence of Left-right determination factor 2 (Homo sapiens) (O00292 whole entry, looked up): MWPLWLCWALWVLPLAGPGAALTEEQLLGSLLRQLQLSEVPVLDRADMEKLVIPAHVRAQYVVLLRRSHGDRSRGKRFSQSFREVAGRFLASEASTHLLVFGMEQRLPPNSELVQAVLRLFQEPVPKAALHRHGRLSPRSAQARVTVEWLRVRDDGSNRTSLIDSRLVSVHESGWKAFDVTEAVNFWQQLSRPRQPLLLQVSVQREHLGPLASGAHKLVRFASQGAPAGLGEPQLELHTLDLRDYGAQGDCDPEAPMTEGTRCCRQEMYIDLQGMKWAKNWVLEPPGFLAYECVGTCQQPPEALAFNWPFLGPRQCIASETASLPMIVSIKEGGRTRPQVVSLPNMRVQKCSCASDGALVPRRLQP

| Compound | composite z-score |
| --- | --- |
| COCCCNC(=O)[C@@]1(Sc2ccc(C)cc2)CC(=O)N(C2CCCCC2)[C@@H]1c1ccc(CO)cc1I | 0.816 |
| [N-]=[N+]=NCc1ccccc1C[C@]1(C(=O)O)COC(c2ccc(OCCCO)cc2)=N1 | -1.47 |
| COC(=O)[C@@]1(Cc2ccc(OC)cc2)[C@H]2c3cc(C(=O)N(C)C)n(Cc4ccsc4Br)c3C[C@H]2CN1C(=O)c1ccccc1 | -0.318 |
| CCCCC(=C=CC[C@@H](O)c1ccc(OCCO)cc1)C[C@@H](O)c1ccccn1 | 0.288 |
| O=C1NC(=O)C2C1C=CC(C(O)c1cccc(O)c1)N2Nc1ccc(Cl)cc1Cl (centres undefined) | -0.715 |
| [N-]=[N+]=NCc1ccccc1C[C@]1(C(=O)NCc2ccccc2)N=C(c2ccc(OCCCO)cc2)O[C@H]1c1ccccc1CN=[N+]=[N-] | -0.578 |
| O=C1O[C@H](c2ccccc2)[C@H](c2ccccc2)N2[C@H]1[C@@H](C(=O)N1CCN(c3ncccn3)CC1)[C@]1(C(=O)Nc3ccccc31)[C@H]2c1ccc(O)cc1 | -0.412 |
| COC(=O)[C@@]1(Cc2ccc(F)cc2)[C@H]2c3cc(C(=O)N4CCCC4)n(CCO)c3C[C@H]2CN1C(=O)c1ccccc1 | -0.83 |
| O=C1NC(=O)C2C1C=CC(C(O)c1ccc(F)cc1)N2Nc1ccccn1 (centres undefined) | -0.0392 |
| CC[C@H](C)C(=O)O[C@H]1CC[C@]2(C)C3=C(CCC2C1(C)C)[C@]1(C)CC[C@H]([C@H](C)CCCC(C)C)[C@@]1(C)CC3 (some centres undefined) | 0.405 |
| CCCC[C@H]1OB(O)C[C@H]2C1=C(COC)C[C@H]1C(=O)C=CC(=O)[C@H]12 | 0.594 |
| CCCCCCCCCCC(O)C1C=CC2C(=O)N(C)C(=O)C2N1N1CCCCC1 (centres undefined) | -2.49 |
| C=CC[C@]1(C(=O)NCCCOC)N=C(c2ccc(OCCCO)cc2)O[C@H]1c1ccccc1 | -0.916 |
| CC1CC/C=C\[C@H]2OC34C=CCN(c5ccc(Cl)cc5)C(=O)[C@H]3N(CCCO)C(=O)[C@]4(C)C2C(=O)O1 (some centres undefined) | -1.33 |
| C=C(CC1([C@@H](NP(=O)(c2ccccc2)c2ccccc2)[C@H]2C[C@@H]2CCN(C(=O)OCC)S(=O)(=O)c2ccc(C)cc2)CC1)c1ccccc1 | -0.763 |
| COCC1=C([C@H](O)CCc2ccccc2)[C@H](CO)n2c(=O)n(-c3ccccc3)c(=O)n2C1 | 0.292 |
| COC(=O)c1ccc([C@H](NC(=O)c2ccccc2)[C@]2(C)C[C@H]2C2CCCCC2)cc1 | -0.254 |
| COCCOC(=O)N1C(=O)[C@@]2(c3cc(C#CC4=CCCCC4)ccc31)[C@H](c1ccccc1OCCO)N1[C@H](c3ccccc3)[C@H](c3ccccc3)OC(=O)[C@H]1[C@@H]2C(N)=O | 0.62 |
| C=CCC(OC(C)=O)[C@@H]1[C@@H](N(Cc2cc3ccccc3o2)C(=O)Cc2ccc(OC)cc2)c2cc(OCCCO)ccc2N1C(=O)Cc1ccc2ccccc2c1 (some centres undefined) | -0.487 |
| COc1ccc([Si](C)(C)[C@H]2[C@H](CCO)O[C@@]3(C(=O)N(Cc4ccccc4)c4ccc(N(C=O)c5ccccc5)cc43)[C@@H]2C)cc1 | 0.274 |
| CC(C)CNC(=O)[C@@H]1c2ccccc2C(=O)N(Cc2ccccc2Cl)[C@H]1c1ccc(CO)cc1 | -1.09 |
| CCCCNC(=O)c1ccc(C#C[Si](C)(C)C)c(OC(C)=O)c1 | 0.431 |
| COc1cc2c(cc1O)C(c1ccc(CN3CCCC3)cc1)N(Cc1cccc(OC(F)(F)F)c1)CC2 (centres undefined) | 0.629 |
| C=CCOC(=O)[C@H]1[C@@H]2C(=O)O[C@@H](c3ccccc3)[C@@H](c3ccccc3)N2[C@@H](c2ccc(OCCOC(=O)[C@H]3C[C@H]4C(=O)NCC(=O)N4[C@H]3c3ccc(O)cc3)cc2)[C@]12C(=O)Nc1ccc(I)cc12 | 0.788 |
| NC(=O)N1C(=O)C2C(C1=O)C1C=C(CCCO)C2C(c2ccc(CN3CCCC3)cc2)N1Cc1cccc(OC(F)(F)F)c1 (centres undefined) | 0.565 |
| C=C(CCCC)C(=O)CC[C@H](OC(C)=O)c1ccccc1OCCO | 0.549 |
| C=CCC(OC(C)=O)[C@@H]1[C@@H](N(Cc2cccc3ccccc23)C(=O)c2ccc(-c3ccccc3)cc2)c2cc(OCCCO)ccc2N1C(=O)c1ccc2ccccc2n1 (some centres undefined) | 0.258 |
| COC(=O)[C@@]1(Cc2ccccc2)[C@@H]2[C@@H](CC(=O)[C@H]2CC(=O)C(=O)N(C)C)CN1C(=O)c1ccccc1 | -0.116 |
| COCCOC(=O)N1C(=O)[C@@]2(c3cc(C#Cc4ccc(OC)cc4)ccc31)[C@H](C(=O)Nc1nc3ccccc3s1)[C@H]1C(=O)O[C@H](c3ccccc3)[C@H](c3ccccc3)N1[C@@H]2c1ccccc1OCCO | 0.615 |
